KB-V1 cytotox = kills drug-selected multidrug resistant KB-V1 cells; KB-V1 MDR cells viability, CellTiter-Glo, 72 h; Potency, µM (highest dose often 46.1 µM), most hits filed as cytotoxic; actives 3.4% (n = 400,000); note: % is set by controls: 0 for no effect and ±100 for the full control effect; nearly all actives have a fitted effect of over 60% in size
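KB-V1 cells (P-gp-expressing MDR subline of KB-3-1) in phenol-red-free DMEM with 10% FBS were exposed to library compounds over a concentration series for 72 h at 37 degrees C. Viability read by CellTiter-Glo luminescence; concentration-effect curves fitted after normalization.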
KB-3-1 tox = kills parental KB-3-1 adenocarcinoma cells; actives 1.4% (n = 400,000); KB-3-1 viability, CellTiter-Glo ATP luminescence, 72 h; Potency, µM (titrated, usually from 46.1 µM), usual class: cytotoxic; note: % is set by controls: 0 for no effect and ±100 for the full control effect; nearly all actives have a fitted effect of over 60% in size
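Multi-concentration cytotoxicity screen in KB-3-1 cells grown in DMEM lacking phenol red with 10% FBS. After 72 h at 37 °C with compound, ATP-dependent luminescence was recorded.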
RGS4 inhibitor = inhibitors of human regulator of G protein signaling 4; P49798; Transcreener GDP fluorescence polarization, RGS4-accelerated GTP hydrolysis; Potency, µM (doses to about 114 µM), for the others: at the top dose activity change, negative = inhibition, usual class: inhibitors; actives 0.039% (n = 390,000); AID 504845; note: % is set by controls: 0 for no effect and ±100 for the full control effect; nearly all actives have a fitted effect of over 75% in size
Target sequence (P49798 whole entry, looked up): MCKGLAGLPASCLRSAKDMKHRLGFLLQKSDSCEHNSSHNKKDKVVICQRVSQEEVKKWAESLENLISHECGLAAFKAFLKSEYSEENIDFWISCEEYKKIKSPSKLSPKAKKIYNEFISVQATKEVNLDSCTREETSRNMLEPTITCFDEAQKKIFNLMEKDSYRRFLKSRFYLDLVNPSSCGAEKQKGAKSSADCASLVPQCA
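MLSMR compounds (23 nl, pin-transferred) preincubated 10 min at room temperature with a 500nM (2x) first reagent, then RGS4 at 900nM (2x) plus Transcreener GDP mix added; fluorescence polarization (620/688 nm) read before and after 90 min at 30 °C.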
SW480 rereplic = DNA re-replication induction in SW480 cells | SW480 DNA re-replication, Hoechst DNA content imaging, 48 h | Potency, µM (highest dose often 46.1 µM), for inactives: top-dose re-replication activation, usual class: activators | actives 1.8% (n = 340,000) | AID 624297; note: % of control where 0% means no effect; nearly all actives have a fitted effect of over 55% in size
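Readout is total intensity of Hoechst-stained nuclei, excited at 405 nm and collected at 500-530 nm. Compound treatment lasted 48 hr at 37 C in 5% CO2 before staining.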
MCF10A rerep = induces DNA re-replication in MCF 10a normal breast cells. MCF 10A DNA re-replication, Hoechst nuclear intensity, 48 h. Potency, µM (highest dose often 46.1 µM), for the others: at the top dose activity, positive = re-replication, usual class: activators. actives 2.9% (n = 350,000). AID 624296; note: % of control where 0% means no effect; nearly all actives have a fitted effect of over 50% in size
PTAP TSG101 blk = blocks PTAP/TSG101 interaction to inhibit HIV-1 budding | Q99816 | Fluorescence polarization, FITC-PTAP peptide / Tsg101 binding | Potency, µM (doses to about 115 µM), for the others: at the highest dose activity change, negative = inhibition, usual class: inhibitors | 340,000 tested, under 10 active | AID 493005; active = well fitted inhibition curve with a large enough effect in the main read-out, with a control signal flat, not every such curve was filed as active; inconclusive = small, poorly fitted or top-dose-only effect, or effect the other way, or a change in a side signal; inactive = no such curve, though single readings can be large or run the other way; note: % of control where 0% means no effect
Target sequence (Q99816 whole entry, looked up): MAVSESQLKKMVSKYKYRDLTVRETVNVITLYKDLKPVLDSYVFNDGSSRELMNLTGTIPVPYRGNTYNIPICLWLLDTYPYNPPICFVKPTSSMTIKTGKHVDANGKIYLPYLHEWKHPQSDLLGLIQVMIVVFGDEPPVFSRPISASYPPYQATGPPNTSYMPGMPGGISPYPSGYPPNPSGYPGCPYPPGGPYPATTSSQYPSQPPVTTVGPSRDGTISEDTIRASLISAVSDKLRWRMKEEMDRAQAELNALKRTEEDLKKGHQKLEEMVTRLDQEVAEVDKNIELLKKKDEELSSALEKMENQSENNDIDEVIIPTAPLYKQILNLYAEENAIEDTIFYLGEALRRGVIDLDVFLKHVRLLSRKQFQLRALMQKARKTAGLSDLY
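Tsg101 binding domain (10 uM final) was mixed with compound and a FITC-labeled PTAP peptide (50 nM final) in HEPES pH 7.5 buffer with NaCl, Tween 20, EDTA and TCEP; fluorescence polarization was read after 20 min at r.t.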
Starred values were filed as active, the others as inactive; ! = not active in a repeat; [ ] = another dose, or the depositor's remark. Rows were chosen to be rich in hits. Some 6.6% of all compounds tested hit in one or more screens of this group. Unless noted, calls come from the whole dose curve; as a rule, active = well fitted curve in the direction sought with a large enough effect; inconclusive = small, poorly fitted or top-dose-only effect, or another doubt; inactive = no such curve, though single readings can be large; an effect the other way counts as inactive or inconclusive. Potency is the fitted concentration of half-maximal effect.

What do the screens show for `Cc1cccn2c(=O)c3cc(C(=O)NC4CCS(=O)(=O)C4)n(Cc4ccccc4)c3nc12` (centres undefined)?
KB-V1 cytotox: inactive; KB-3-1 tox: inactive; RGS4 inhibitor: -8.0%; SW480 rereplic: 2.59µM*; MCF10A rerep: 13µM*; PTAP TSG101 blk: 0.3%

Results for CCCN1CCN(CC2=C(C(=O)OCC)C(c3ccc(OC(C)C)cc3)NC(=O)N2)CC1 (centres undefined) ?
KB-V1 cytotox: inactive; KB-3-1 tox: inactive; RGS4 inhibitor: 18.6%

What do the screens show for `CCCC(=O)Nc1cc(C)c2c(=O)oc3ccccc3c2n1`?
KB-V1 cytotox: 18.4µM*; KB-3-1 tox: inactive; RGS4 inhibitor: -9.1%; SW480 rereplic: -15.7%; MCF10A rerep: 9.8%; PTAP TSG101 blk: 0.1%

Results for O=S(=O)(NCc1ccccc1)c1ccc(-c2cnc(C3CC3)o2)cc1 ?
KB-V1 cytotox: 14.6µM*!; KB-3-1 tox: 18.4µM*!; RGS4 inhibitor: -11.8%; SW480 rereplic: -9.6%; MCF10A rerep: inconclusive; PTAP TSG101 blk: -7.9%

Results for O=[N+]([O-])/C=C/c1cn(Cc2ccc(Cl)cc2)c2ccccc12 ?
KB-V1 cytotox: inconclusive; KB-3-1 tox: inactive; RGS4 inhibitor: -40.8%; SW480 rereplic: inconclusive; MCF10A rerep: 5.8µM*; PTAP TSG101 blk: -8.9%

What do the screens show for `Cc1nc(N2CCN(C(=O)c3cccs3)CC2)c2c3c(sc2n1)CCCC3`?
KB-V1 cytotox: inconclusive; KB-3-1 tox: inactive; RGS4 inhibitor: 24.0%; SW480 rereplic: 11.9%; MCF10A rerep: inconclusive; PTAP TSG101 blk: -3.9%

What do the screens show for `O=C(c1cn(-c2ccccc2)nc1-c1ccc(F)cc1)N1CCOCC1`?
KB-V1 cytotox: inactive; KB-3-1 tox: inactive; RGS4 inhibitor: 12.2%; SW480 rereplic: -1.8%; MCF10A rerep: 23.1%; PTAP TSG101 blk: -3.2%

What do the screens show for `O=C(C[n+]1ccncc1)c1cccc2ccccc12`?
KB-V1 cytotox: inconclusive; KB-3-1 tox: inactive

How did CCOC(=O)c1c(C)nc2c(C)cccn12 do in these assays?
KB-V1 cytotox: inactive; KB-3-1 tox: inactive; RGS4 inhibitor: 9.4%; SW480 rereplic: -1.0%; MCF10A rerep: -4.1%; PTAP TSG101 blk: -0.7%

How did COc1ccc(-c2noc(CN(C(=O)Cc3ccc(C)cc3)C(C)C)n2)cc1 do in these assays?
KB-V1 cytotox: inactive; KB-3-1 tox: inactive; RGS4 inhibitor: 7.0%

Results for CCOc1ccccc1C(=O)Nc1ccccc1-c1ccccc1 ?
KB-V1 cytotox: 14.6µM*; KB-3-1 tox: inconclusive; RGS4 inhibitor: 1.6%; SW480 rereplic: 13.9%; MCF10A rerep: 20.6µM*; PTAP TSG101 blk: -1.0%

What do the screens show for `COc1ccc2[nH]c(-c3ccccc3)c(CCNC(C)=O)c2c1`?
RGS4 inhibitor: -122.0%[56.9 µM]

How did CC(=O)c1cccc(NC(=O)CSCc2ccc(Br)cc2)c1 do in these assays?
KB-V1 cytotox: 18.4µM*; KB-3-1 tox: inactive; RGS4 inhibitor: -6.6%; SW480 rereplic: 0.5%; MCF10A rerep: -1.2%; PTAP TSG101 blk: -1.7%

How did COc1ccc(C)c(-n2c(=O)n(Cc3ccccc3)c(=O)c3[nH]cnc32)c1 do in these assays?
KB-V1 cytotox: inactive; KB-3-1 tox: inactive; RGS4 inhibitor: -0.8%; SW480 rereplic: -24.7%; MCF10A rerep: 1.0%; PTAP TSG101 blk: -9.8%

How did COc1cc(C(=O)Nc2sc3c(c2C(=O)NCc2ccco2)CCCC3)cc(OC)c1OC do in these assays?
KB-V1 cytotox: inactive; KB-3-1 tox: inactive; RGS4 inhibitor: -16.5%; SW480 rereplic: -3.1%; MCF10A rerep: 18.4µM*; PTAP TSG101 blk: -3.2%

What do the screens show for `Cc1ccc(N=Cc2c(C)[nH]n(-c3nc4ccccc4[nH]3)c2=O)cc1`?
KB-V1 cytotox: 6.51µM*; KB-3-1 tox: 8.2µM*; RGS4 inhibitor: -32.1%; SW480 rereplic: -1.7%; MCF10A rerep: 0.4%; PTAP TSG101 blk: 1.6%

How did CCCCCc1c(-c2ccccc2)ncn1CCc1ccccc1OC do in these assays?
KB-V1 cytotox: 14.6µM*; KB-3-1 tox: inconclusive

How did CC(=O)c1cccc(NC(=O)CSCc2ccccc2)c1 do in these assays?
KB-V1 cytotox: inconclusive; KB-3-1 tox: inactive; RGS4 inhibitor: 25.0%; SW480 rereplic: -10.8%; MCF10A rerep: 5.8%; PTAP TSG101 blk: -11.7%

What do the screens show for `CCOc1cc(CN2CCN(S(=O)(=O)c3ccc(C)cc3)CC2)ccc1OC`?
RGS4 inhibitor: 2.4%

What do the screens show for `COc1ccc(Nc2nc3[nH]c(=O)cc(O)c3s2)cc1`?
KB-V1 cytotox: inactive; KB-3-1 tox: inactive; RGS4 inhibitor: -38.4%; SW480 rereplic: 2.3%; MCF10A rerep: 15.5%; PTAP TSG101 blk: -0.9%

How did COc1ccc2ncnc(NCc3cccs3)c2c1-c1ccc2c(c1)OCO2 do in these assays?
KB-V1 cytotox: inactive; KB-3-1 tox: inconclusive

What do the screens show for `Cc1cc(/C=C2/NC(=O)N(Cc3ccccc3F)C2=O)c(C)n1-c1ccccn1`?
KB-V1 cytotox: inconclusive; KB-3-1 tox: inactive; RGS4 inhibitor: -28.6%; SW480 rereplic: 0.82µM*; MCF10A rerep: inconclusive; PTAP TSG101 blk: 0.2%

How did CCN(CC)CCNC(=O)c1cc2c(=O)n(C)c3ccccc3c2s1 do in these assays?
KB-V1 cytotox: inconclusive; KB-3-1 tox: inactive; RGS4 inhibitor: 0.1%; SW480 rereplic: inconclusive; MCF10A rerep: 23.1µM*; PTAP TSG101 blk: -12.4%

How did COc1ccc(OC)c(Nc2cc(C)nc3ccccc23)c1 do in these assays?
KB-V1 cytotox: 18.4µM*; KB-3-1 tox: inconclusive; RGS4 inhibitor: -10.7%; SW480 rereplic: 18.1%; MCF10A rerep: inconclusive; PTAP TSG101 blk: -5.1%

How did O=S(=O)(c1ccc(Oc2ccc(Br)cc2F)nc1)N1CCCCC1 do in these assays?
KB-V1 cytotox: 23.1µM*; KB-3-1 tox: inconclusive; RGS4 inhibitor: -5.3%; SW480 rereplic: inconclusive; MCF10A rerep: 20.1%; PTAP TSG101 blk: -8.3%

Results for CCc1nc(SCC(=O)N2CCN(C(=O)c3ccco3)CC2)c2c3c(sc2n1)CCCC3 ?
KB-V1 cytotox: inconclusive; KB-3-1 tox: inactive; RGS4 inhibitor: -43.9%; SW480 rereplic: 2.6%; MCF10A rerep: inconclusive; PTAP TSG101 blk: -3.7%

How did CCOc1cccc(OCCOCCOc2ccccc2C(C)=O)c1 do in these assays?
KB-V1 cytotox: 14.6µM*; KB-3-1 tox: inactive; RGS4 inhibitor: 18.4%; SW480 rereplic: -1.0%; MCF10A rerep: 1.4%; PTAP TSG101 blk: -1.2%
